Screening results as filed in PubChem BioAssay.
D1 ag = Allosteric Agonists of the Human D1 Dopamine Receptor: qHTS; D(1A) dopamine receptor (Homo sapiens), P21728; HEK293 T-REx D1 cells, calcium flux, agonist mode; activation, % at 2 µM; 1% of 360,000 active; AID 504660, 2011; in the data active = activation above about 30%
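Agonism was scored from calcium flux recorded over 180 s (1 read/s) after pintool compound addition, following a 10-cycle baseline. Cells were inducible force-coupled HEK293 TREx D1, plated overnight at 30 C and loaded with no-wash calcium dye.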
D1 potentiator = Potentiators of Human D1 Dopamine Receptor: qHTS; D(1A) dopamine receptor (Homo sapiens), P21728; HEK293 TREx D1 cells, calcium flux, dopamine EC20 potentiation; potentiation, % at 10 µM; 0.036% of 360,000 active; in the data active = potentiation above about 30%
D3 antag = qHTS of D3 Dopamine Receptor Antagonist: qHTS | D(3) dopamine receptor (Homo sapiens), P35462 | max response, negative = inhibition, % | 2.5% of 360,000 active | D3R cells, DiscoveRx beta-arrestin luminescence, antagonist mode; active compounds read low; in the data active = max response below about -50%; inconclusive = no clear call, values can overlap the other calls
Target sequence (P35462 whole entry, looked up): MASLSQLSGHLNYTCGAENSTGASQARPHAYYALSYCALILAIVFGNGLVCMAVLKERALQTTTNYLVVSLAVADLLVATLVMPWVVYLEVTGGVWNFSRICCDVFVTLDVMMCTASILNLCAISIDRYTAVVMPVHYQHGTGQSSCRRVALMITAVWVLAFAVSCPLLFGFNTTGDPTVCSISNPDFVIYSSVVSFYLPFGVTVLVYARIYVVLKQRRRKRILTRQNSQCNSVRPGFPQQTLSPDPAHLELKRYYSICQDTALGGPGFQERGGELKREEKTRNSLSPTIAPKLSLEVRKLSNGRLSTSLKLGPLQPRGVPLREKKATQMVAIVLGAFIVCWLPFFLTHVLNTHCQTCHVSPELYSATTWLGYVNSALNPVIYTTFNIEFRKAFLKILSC
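Cells plated overnight at 1500 cells/well, then exposed to library compounds with dopamine controls for 90 minutes at 37 degrees C. DiscoveRx reagent added for 30–60 minutes at room temperature; luminescence read, quantitative HTS format.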
D3 ag = qHTS of D3 Dopamine Receptor Agonist: qHTS; D(3) dopamine receptor (Homo sapiens), P35462; D3R DiscoveRx beta-arrestin cells, luminescence, 90 min; max activation, %; 0.58% of 410,000 active; AID 652048, 2013; in the data active = max activation above about 30%
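Agonist-mode cell screen: cells plated at 1500/well and incubated overnight at 37 °C, then exposed to library compounds for 90 min at 37 °C. Detection reagent was added for 30–60 min at room temperature, and luminescence was read.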
D1 antagonist = Antagonist of Human D 1 Dopamine Receptor: qHTS; HEK293 TREx D1 cells, calcium flux, dopamine EC80; active compounds read low; D(1A) dopamine receptor (Homo sapiens), P21728; AID 504652, 2011; 3.2% of 360,000 active; activity change, negative = inhibition, % at 10 µM; in the data active = activity change below about -30%
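Calcium flux readout: force-coupled, inducible Hek293 Trex D1 line, cells induced overnight at 30 C with tetracycline, dye-loaded 30–90 min at RT. Antagonism scored against EC80 dopamine challenge given 180 s after compound.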
A number is an active result; i = inactive; ? = inconclusive; nt = not tested or not shown. Rows were chosen to be rich in hits. Some 6% of all compounds tested hit in one or more screens of this group.

SMILES | D1 ag | D1 potentiator | D3 antag | D3 ag | D1 antagonist
COC(=O)Cn1c(C2CC(=O)N(c3c(C)cccc3C)C2)nc2ccccc21 (configuration not stated) | i | i | nt | i | i
CC(C)c1ccc(S(=O)(=O)c2nnn3c2nc(N2CCOCC2)c2sccc23)cc1 | i | i | nt | i | i
CC(C)OC(=O)c1cccc(C(=O)Oc2ccccc2)n1 | i | i | -59 | i | i
CC(C)NC(=O)c1ccc(CSc2nc3ccncc3n2Cc2cccc(F)c2)cc1 | i | i | nt | i | i
N#C/C(=C\c1ccncc1)c1nc2ccccc2c(=O)[nH]1 | i | i | i | i | -39
CCCc1ccc(Oc2cn[nH]c2-c2ccc(O)c(C)c2O)cc1 | 33 | i | i | i | i
CC(Nc1cccc2ccccc12)C(=O)N/N=C/c1ccc([N+](=O)[O-])cc1 (configuration not stated) | i | i | i | i | i
COc1cccc(CNC(=O)c2cccc(NC(=O)C3=C(C)OCCS3)c2)c1 | i | i | i | i | -40.1
CCCCCCCCCCCCCCCCOP(=O)([O-])OCC[N+](C)(C)C | nt | nt | nt | i | nt
N#C/C(=C\c1ccc(OCCN2CCOCC2)cc1)C(=O)Nc1ccccc1 | i | i | i | i | -30
Cc1ccc(S(=O)(=O)NCC2CCC(C(=O)NCCc3ccccc3)CC2)cc1 (configuration not stated) | i | i | nt | i | i
Cc1cccc(CS(=O)(=O)c2ncc(Cl)c(C(=O)Nc3nnc(C(C)C)s3)n2)c1 | i | i | -62 | i | i
COc1ccccc1/C=N/NC(=O)c1ccc(N(C)S(=O)(=O)c2ccccc2)cc1 | i | i | i | i | i
C[C@H](O)[C@@H]1CN2CCc3c([nH]c4ccccc34)[C@@H]2C[C@@H]1N(C)C(=O)Nc1cc(Cl)cc(Cl)c1 | nt | nt | -50 | i | nt
COc1cc(CCN=Cc2cc(Cl)cc(Cl)c2O)c([N+](=O)[O-])cc1OC | nt | nt | -50 | i | nt
CN(CCN1CCc2ccccc2C1)Cc1nc(Cc2ccccc2F)no1 | i | i | -59.4 | i | i
O=C(CCS(=O)(=O)c1cc(Br)cc2c1N(C(=O)C1CC1)CC2)NCc1ccccc1Cl | i | i | nt | i | i
CCCCc1ccc(NC(=O)OC)cc1 | 82.0 | i | i | i | i
Cc1c(C(=O)N2CCCCC2)c(S(=O)(=O)N2CCN(c3ccc(F)cc3)CC2)c(C)n1C | i | i | i | i | i
CCCCN(CC)CCCNC(=O)c1cc2c(-c3ccc(OC)c(OC)c3)nn(C)c2s1 | i | i | -98 | i | i
COc1cc(NC(=O)CN2C(=O)NC(c3ccccc3)(c3ccccc3)C2=O)cc(OC)c1 | i | i | i | i | i
CC(=O)c1ccccc1OCCOCCOc1ccccc1C(C)=O | i | i | i | i | -34
C=CC[C@@H](CC(=O)N[C@@H](CO)Cc1ccccc1)C(=O)NC[C@@H](OC(=O)[C@@H](CC=C)Cc1ccc(F)cc1)c1ccccc1 | nt | nt | i | i | nt
CCCc1ccc(Oc2c(-c3ccc(O)c(C)c3O)n[nH]c2C)cc1 | 35 | i | -81 | i | i
Cc1ccc(NC(=O)Cn2nnc3ccccc3c2=O)cc1 | i | i | i | i | i
SMILES | D1 ag | D1 potentiator | D3 antag | D3 ag | D1 antagonist
CCC(NC(=O)COC(=O)C1CC2CCCC(C1)C2=O)c1ccc(Br)cc1 (configuration not stated) | i | i | i | i | -56.2
CCCCC(=O)Nc1nc(C)c(C(C)=O)s1 | i | nt | i | i | -49.8
Cc1ccc(C2=NN(C(=O)CCCC(=O)O)C(c3ccco3)C2)cc1 (configuration not stated) | 74.4 | i | i | i | i
CC(=O)Nc1cccc(C(=O)/C=C/c2ccc(F)cc2)c1 | i | i | i | i | i
Cc1ccc(NS(=O)(=O)c2cc(-c3cnc(C4CC4)o3)ccc2C)cc1Cl | i | i | nt | i | i
Cc1ccc(C2=NS(=O)(=O)N(C)C(C(=O)NC(C)c3ccccc3)=C2)cc1 (configuration not stated) | i | i | i | i | -43.4
CC(=O)c1cccc(N(CC(=O)NC2CCCC2)C(=O)c2csnn2)c1 | i | nt | i | i | -39
CCCCNC(=O)CSc1nc2nc(C)c(Cc3ccccc3C)c(C)n2n1 | i | i | nt | i | i
COc1ccc(NC(=O)C(Cl)=C(Cl)Cl)cn1 | i | i | i | i | i
Cc1ccc(C(=O)N(C)c2nnc(-c3ccncc3)s2)cc1 | i | i | i | i | -30
NS(=O)(=O)c1ccc(NNC(=O)c2ccc(Br)o2)c([N+](=O)[O-])c1 | nt | nt | -65 | i | nt
Cc1c(CNC2CCCCCC2)c(C(=O)O)c(C)n1Cc1cccc(Cl)c1 | i | i | nt | i | i
Cc1ccc(NC(=O)Cn2c(=O)n(CCCCC(=O)NCCc3ccc(Cl)cc3)c(=O)c3ccccc32)cc1 | i | i | nt | i | -45.9
Cn1nnnc1Sc1ncnc2scc(-c3cccc(Cl)c3)c12 | i | i | nt | nt | i
CC(C)c1ccc(S(=O)(=O)N2CCN(CCC(=O)Nc3ccc(N(C)C)cc3)CC2)cc1 | i | i | i | i | -81
Cc1nc2ccccc2n1CCc1nc2c3ccccc3nc(SCc3cccc(F)c3)n2n1 | i | i | nt | i | i
CCc1ccc(NC(=O)CC2C(=O)N(c3cccc(C)c3)C(=O)N2Cc2ccc(F)cc2)cc1 (configuration not stated) | i | i | nt | i | i
CC(=O)Oc1cc2c(cc1OC(C)=O)C(=O)CCCC2 | nt | nt | i | 66.1 | nt
Cc1cccc(-c2n[nH]c(=S)n2-c2ccccc2)c1[N+](=O)[O-] | i | i | i | i | i
CN(C)c1ccc(N=Nc2nc3ccccc3n2C)cc1 | i | i | -74.5 | i | i
COc1ccc(C(F)(F)F)cc1NC(=O)c1nc2nc(C)cc(C(F)F)n2n1 | i | i | i | i | i
COc1ccc(C(=O)O)cc1NC(=S)NC(=O)Cc1ccc(Cl)cc1 | i | i | i | i | i
CC(C)C(=O)Nc1nnc(SCc2cc(=O)n3ccccc3n2)s1 | i | i | nt | i | i
Cn1nnnc1Sc1ncnc2scc(-c3ccc(C(=O)OC(C)(C)C)cc3)c12 | i | i | nt | nt | i
